# Results from PubChem BioAssay (NCI).
# Compounds without any hit were thinned out: in the full panel of roughly 83,000, 20% have a hit.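 Percent growth is the endpoint: 0 to 100 indicates growth inhibition (40 means 60% inhibition), 0 means no net growth, and negative values indicate cell death.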 Calls of active or inactive are those of the source.
# System: A549/ATCC NSCLC
# Assay: NCI-60 one-dose screen, 48 h (100 = growth as untreated, 0 = no growth, -100 = all killed)
# Details: 10 µM unless noted
# Experimental: Growth inhibition of the A549/ATCC human Non-Small Cell Lung tumor cell line is measured as a screen for anti-cancer activity. Cells are grown in 96 well plates and exposed to the test compound for 48 hours. Compounds are tested at a single concentration, which is 10^-5 M for most compounds. The reported endpoint is percent growth (GI% or GIPRCNT), where numbers from 0 - 100% represent growth inhibition, and numbers from -100% - 0 represent cell death. For example, a value of 40 represents 60% growth inhibition. A value of 0 means no net growth occurred over the course of the experiment. A value of -40 indicates 40% of cells at the beginning of the experiment died by the end of the experiment. A value of -100 means all cells are dead at the end of the experiment.
# NCI-60 Human Tumor Cell Lines Screen was performed using the standard one-dose NCI protocol, which is described in more detail at https://dtp.cancer.gov/discovery_development/nci-60/default.htm.
# Compounds with GIPRCNT values below 10 were considered active. Activity score was based on GIPRCNT using the following formula: […]
# Score is 0 for GIPRCNT values of 100 or above, 50 for GIPRCNT values of 0, and 100 for GIPRCNT values of -100.
row,Compound,growth
1,COc1cc2c(=O)n(C3CCCCCC3)c3c4cc[nH]c4ncc3c2cc1OC,79.7% (inactive)
2,COC1=C(OC)C(=O)C(CCCCCCCCCC[P+](c2ccccc2)(c2ccccc2)c2ccccc2)=C(C)C1=O,-4.09% (active)
3,COc1ccc(-n2c(=O)sc3c(Cl)nc(C)nc32)c(OC)c1,98.7% (inactive)
4,Cc1ccc2nc(-c3cc4c([nH]c5ccccc54)c(-c4ccc(F)c(F)c4)n3)[nH]c2c1,79% (inactive)
5,N#Cc1c(Nc2ccccc2)nc2n(c1=O)-c1ccccc1Sc1ccccc1-2,78.8% (inactive)
6,O=C1NC(=C(Cl)Cl)/C(=N/S(=O)(=O)N2CCC(C3(C(F)(F)F)N=N3)CC2)N1,106% (inactive)
7,COc1ccc(C(=O)N2NC(=O)/C(=C/c3ccc(F)cc3)N=C2c2ccccc2)cc1,86.4% (inactive)
8,COc1cc(/C=C/C(=O)c2c(C)nc3ccccc3c2C)ccc1OCCCCOc1cc2c(cc1OC)C(=O)N1CCC[C@H]1C=N2,-52.6% (active)
9,OB(O)c1cccc(-c2nc3ccc4[nH]ncc4c3c3c2CCCC3)c1F,47.9% (inactive)
10,CCN(CC)CCC(CNc1ccnc2cc(Cl)ccc12)c1ccc(Cl)cc1 (stereo not given),12.3% (inactive)
11,C=C1C(=O)O[C@H]2[C@H]1CC/C(Cn1cc(CNC(=O)c3cc4ccccc4[nH]3)nn1)=C\CC[C@@]1(C)O[C@@H]21,93.4% (inactive)
12,CCCCC(CC)OC(=O)C(Br)CC (stereo not given),103% (inactive)
13,Nc1nnc(-c2ccc3ccccc3c2O)o1,93.5% (inactive)
14,O=C1C2(c3ccccc3)C(c3ccccc3)=C(c3ccccc3)C1(c1ccccc1)C1CC=CC12 (stereo not given),78.3% (inactive)
15,COc1cccc(CC(C)=C(c2ccc(OCCN3CCCCC3)cc2)c2ccc(OCCN3CCCCC3)cc2)c1,2.38% (active)
16,CCN(CC)CCOC(=O)C(c1ccccc1)(c1ccccc1)C(C)C,80% (inactive)
17,COc1ccc(-c2nc3sccn3c2/C=C/C(=O)c2cc(F)cc(F)c2)cc1,89.3% (inactive)
18,Cc1ccc(S(=O)(=O)n2cc(C(=O)C(=O)N3CCOCC3)c3ccccc32)cc1,114% (inactive)
19,Cc1ccc(C(=O)NCCCNc2nccc(-n3ccc4cccnc43)n2)cc1,93.4% (inactive)
20,O=C(c1ccccc1)C1OC1c1ccc([N+](=O)[O-])cc1 (stereo not given),85.6% (inactive)

row,Compound,growth
1,COc1cc2c(c(OC)c1OC)-c1ccc(N)c(=O)cc1[C@@H](NC(C)=O)CC2,21.3% (inactive)
2,COc1ccc2c(c1)OC1=C(C(=O)OC1)C2c1cc(OC)c2c(c1)OCO2 (stereo not given),14.4% (inactive)
3,COc1cc(-c2nn(-c3cccc(NC(=O)Nc4cc(C(F)(F)F)cc(C(F)(F)F)c4)c3)cc2-c2ccncc2)ccc1Cl,-23.8% (active)
4,COc1ccc(/C=C/c2c(C(C)=O)c(C)nc3ccccc23)cc1,80.6% (inactive)
5,COc1cccc(/C=C2\Oc3cc(OCCCN4CCCC4)ccc3C2=O)c1OC,97.2% (inactive)
6,Fc1ccc(Nc2nc(NCCNc3ccnc4cc(Cl)ccc34)nc(N3CCOCC3)n2)cc1,55.7% (inactive)
7,Cc1ccc(Cc2c(C=O)nc(N)[nH]c2=O)c2ccccc12,86.6% (inactive)
8,CCCCCCCCCCCCNC(=O)[C@H]1CSC(c2cc3ccccc3s2)N1 (stereo not given in full),63.8% (inactive)
9,COc1ccc(C(=O)c2cc(OC)c(OC)c(OC)c2OC)cc1O,50.6% (inactive)
10,Nc1ccc(C(=O)CSc2nc3ccccc3[nH]2)cc1,99.8% (inactive)
11,N[C@@H]1CCN(C(=O)c2cc3cc(Cl)c(F)c(F)c3[nH]2)C1,93.6% (inactive)
12,O=C(C1=Cc2cc3ccccc3n2Cc2cnnn21)c1ccccc1,58.5% (inactive)
13,O=S(=O)(NCCNc1nccc(-c2c(-c3ccc(F)cc3)nc3sccn23)n1)c1ccc(F)cc1,49.3% (inactive)
14,O=C1C(Cl)=C(Nc2ccccn2)C(=O)c2ccccc21,104% (inactive)
15,CCCCCCCCCCCCCCCCCCNC(=O)[C@H]1CSC(c2cccs2)N1 (stereo not given in full),8.15% (active)
16,COc1ccc(-c2ccc(C)n2-c2ccc(-c3nc4cc(Cl)ccc4s3)cc2)cc1,95.5% (inactive)
17,COc1ccc(Nc2nn3c(C)cc(C)nc3c2C(=O)Nc2ccc(C)cc2)c(OC)c1,93.5% (inactive)
18,O=C(CSC1CCc2ccccc21)N/N=C/c1ccccc1O (stereo not given),48.2% (inactive)
19,CCOC(=O)C1C(=O)C=C(c2ccc(OC)cc2)CC1c1sc(N(C)Cc2ccccc2)nc1Cl (stereo not given),82% (inactive)
20,CC[N+](CC)=c1cc2oc3cc(N(C)C)ccc3nc-2cc1C,36.5% (inactive)
